The whole screen tested about 96,000 compounds, of which about 19,000 (20%) were called active. Only a sample is shown. Unmarked numbers belong to inactive results.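 The calls were made as follows: active = blocking of liver enzyme CYP2C9 beyond about 50% at 5 µM (limit read from the data); inactive = the rest.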
molecular target: Cytochrome P450 2C9 (Homo sapiens) (UniProt P11712); assay: blockers of cytochrome P450 2C9 activity – biochemical, luminescence, ADME assay, primary screen (AID 777); settings: CYP2C9 Supersomes, luciferin-H conversion, at 5 µM, hits give high values
Sequence (P11712 whole entry, looked up): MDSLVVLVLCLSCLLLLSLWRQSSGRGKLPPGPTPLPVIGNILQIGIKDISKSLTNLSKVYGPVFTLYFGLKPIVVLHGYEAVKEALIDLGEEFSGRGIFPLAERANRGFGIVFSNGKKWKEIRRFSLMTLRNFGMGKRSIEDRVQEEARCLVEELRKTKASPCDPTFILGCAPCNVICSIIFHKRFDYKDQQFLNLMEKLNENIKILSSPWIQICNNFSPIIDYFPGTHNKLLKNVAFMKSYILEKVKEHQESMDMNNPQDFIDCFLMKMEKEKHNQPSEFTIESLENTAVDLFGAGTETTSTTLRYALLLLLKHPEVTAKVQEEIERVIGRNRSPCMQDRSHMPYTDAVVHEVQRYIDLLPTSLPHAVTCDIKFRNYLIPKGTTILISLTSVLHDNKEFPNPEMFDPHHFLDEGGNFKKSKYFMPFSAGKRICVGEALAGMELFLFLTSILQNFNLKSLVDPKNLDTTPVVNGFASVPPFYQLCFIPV

SMILES | inhibition
COc1ccc(OC)c(-n2cc3c(=O)n(C)c(=O)n(C)c3c2)c1 | 78.8% (active)
CN1OC(COC(=O)c2ccc(Cl)cc2)CC1c1ccccc1 (stereo not given) | 37.4%
CSc1ccc(Cl)c(C(=O)OCC(=O)N2CC(C)OC(C)C2)c1 (stereo not given) | -24.7%
O=C(NCN1CCN(CCO)CC1)c1cnccn1 | 10.7%
COc1ccc(C2SCCN2S(=O)(=O)c2ccccc2)cc1OC (stereo not given) | -107%
CCOc1c2ccc(C(=O)NCc3ccc(OC(F)(F)F)cc3)cc2nn1C | 19%
CC(C)Oc1ccc(C(=O)Nc2cc(=O)n(C)c(=O)n2C)cc1 | 10.6%
CCC1CCCCN1CCCNC(=O)C1CCC(Cn2c(=O)[nH]c3ccccc3c2=O)CC1 (stereo not given) | 1.7%
CC1CCC(NC(=O)c2ccc(N3CCCC3=O)cc2)CC1 (stereo not given) | 5.2%
Cc1[nH]n(-c2cccc(Cl)c2)c(=O)c1-c1ccc(Cl)cc1 | -1%
CCOC(=O)CN(C)Cc1c[nH]c2ccccc12 | 1.3%
O=C(N1CCOCC1)N1CCOCC1 | -8.2%
COC(=O)c1cn(CC(=O)NCc2cccs2)c2ccccc12 | 23.2%
CCn1c(SCC(=O)Nc2ccc3c(c2)OCCO3)nc2c(c1=O)SC(C)C2 (stereo not given) | 92.9% (active)
CC(C)OC(=O)c1sc2nc3c(cc2c1N)C(=O)CCC3 | 19.5%
CSCCC(NC(=O)COc1ccccc1)C(=O)OCC(=O)c1cc2ccccc2o1 (stereo not given) | 43.3%
CCOc1ccccc1C1NC(=O)NC(C)=C1C(=O)OCc1ccco1 (stereo not given) | 75.3% (active)
Cc1ccc(C(=O)N(CN2CCCC2=O)c2ccc(F)cc2)cc1 | -20%
N#C/C(=C(\O)CCl)c1nnc2n1CCCCC2 | 3.8%
O=C(CNC(=O)c1cc2c(s1)CCC2)Nc1ccccc1Br | 30%
CCN(CC)CCn1c(=S)[nH]c2ncccc2c1=O | 16.3%
COc1ccc(NC(=O)NC2CC3CCCC(C2)N3Cc2ccccc2)cc1 (stereo not given) | -6.4%
CCC(=O)N(Cc1cc2cc(OC)ccc2[nH]c1=O)c1ccccc1C | 36.4%
O=C1/C(=C\Nc2ccccc2)CCN1c1ncccn1 | 3.1%
Cc1noc(C)c1COC(=O)Cn1c(C)nc2ccccc21 | 10.7%

SMILES | inhibition
CC1(C)Cc2ccccc2-c2nnc(-c3cccc(O)c3)n21 | -7.5%
O=C1c2ccccc2C(=O)N1CCC(c1ccccc1)c1ccco1 (stereo not given) | 40.2%
CCN1CCN(C(=O)c2cc3cc4ccc(OC)cc4nc3s2)CC1 | -5.1%
Cn1cccc1Cc1nnc(SCC(=O)NCc2ccc3c(c2)OCO3)n1CCc1ccccc1 | 55% (active)
COC(=O)C1=C(C)Nc2ncnn2C1c1cccnc1 (stereo not given) | -19.5%
COc1ccc(C2=NOC3(CC(=O)N(c4ccc(Cl)cc4)C3=O)C2)c(OC)c1 (stereo not given) | 23%
CCCCNc1nc2ccccc2nc1NS(=O)(=O)c1cccs1 | 32.1%
CC(Cc1cccs1)NC(=O)NC1CCCCC1 (stereo not given) | 12.2%
CC(C)CCNC(=O)Cn1c(=O)oc2cc(S(=O)(=O)N3CC(C)CC(C)C3)ccc21 (stereo not given) | 51.3% (active)
O=C(CCC(=O)OCc1cccc(C(=O)Oc2ccccc2)c1)Nc1cccc2ccccc12 | 95.5% (active)
CCOc1ccccc1NC(=O)C1CCC(CNc2c(N3CCOCC3)c(=O)c2=O)CC1 (stereo not given) | -30.1%
Cc1ccc(C)c(N2C(=O)CS/C2=N\NC(=O)c2ccccc2Cl)c1 | 77.7% (active)
CC1=C(C)CC(C(=O)NNC(=O)c2ccccc2O)C(C(=O)O)C1 (stereo not given) | 21.8%
CNC(=O)c1nnc(Cc2ccc(Cl)cc2)o1 | 5%
CCN(CC)CCCNC(=O)c1cc(-c2cccc(Cl)c2)on1 | 10.4%
Nc1c(-c2ccc(F)cc2)cnn1C1CCS(=O)(=O)C1 (stereo not given) | -14.9%
COc1ccc(-c2cc3nc(C)c(CCC(=O)NC(C)CCc4ccco4)c(C)n3n2)c(OC)c1 (stereo not given) | 37.5%
O=C(O)CCCC(=O)Nc1ccccc1-n1ccnc1 | 0.8%
CCOC(=O)N1CCN(C(=O)c2nn(-c3ccc(C)cc3)c(=O)c3c2c2ccccc2n3C)CC1 | 8.8%
CN1CCN(S(=O)(=O)c2ccc(NC(=O)c3ccco3)cc2)CC1 | -13.5%
Cc1nnc(SCC(=O)Nn2cnnc2)s1 | 29.8%
COc1ccc(C2CC(c3ccc(C)cc3)Nc3nc(N)nn32)cc1 (stereo not given) | 27.3%
Cc1ccc(-c2n[nH]c(=S)n2/N=C/c2cc3c(cc2[N+](=O)[O-])OCO3)cc1 | 18%
COC(=O)[C@H](C)NC(=O)Nc1ccc(OC(F)(F)F)cc1 | -2.6%
CC(c1ccco1)N(C(=O)Nc1ccccc1)C1CCCCC1 (stereo not given) | 81.3% (active)

SMILES | inhibition
CCCc1nc(N)nc2c1C(=O)CC(C)(C)C2 | -35.3%
CC1COC2C(O1)N(S(C)(=O)=O)CCN2S(C)(=O)=O (stereo not given) | -18.1%
COCCNC(=O)c1onc(CSc2cccc(C)c2)c1C(=O)O | 30.2%
COc1ccccc1N1CCN(Cc2nnnn2CCc2ccccc2)CC1 | 75% (active)
Cc1[nH]c2ccc(S(N)(=O)=O)cc2c1C | -42.1%
Cc1cc(C)nc(N(C#N)CC(=O)Nc2ccccc2)n1 | 7.1%
COC(=O)c1nc(NC(=O)c2ccccc2)n[nH]1 | 0.3%
Cc1ccc(NC(=O)c2nc[nH]c2C(=O)N2CCCCC2)c(C(=O)c2ccccc2)c1 | 40.9%
Cc1nc(NC(CC(C)C)C(=O)O)c2nc(C)oc2n1 (stereo not given) | 15.1%
Cc1ccccc1CSc1nnc(-c2cccnc2)n1N | -26.6%
N#Cc1c2c(c(N3CCN(CCO)CC3)n3c1nc1ccccc13)CCCC2 | 58.2% (active)
CCN1CCc2c(C#N)c(NCc3ccccc3)nc(NCCO)c2C1 | 35.5%
CC(Oc1ccc(-c2ccccc2)c(F)c1)c1ccn(S(=O)(=O)c2cccc3ccccc23)n1 (stereo not given) | 76.9% (active)
Cc1cc(C)c(NC(=O)CS(=O)CC(=O)Nc2cccnc2)c(C)c1 (stereo not given) | 22.7%
CCc1ccc(NC(=O)CS(=O)CC(=O)NCCCc2ccccc2)cc1 (stereo not given) | 38.5%
O=C(Cc1nn[nH]n1)NCCC1=CCCCC1 | -1.8%
COc1cccc(C2/C(=C(/O)c3ccncc3)C(=O)C(=O)N2CCCN(C)C)c1 (stereo not given) | -17.5%
C/C(=N\NC(=O)c1ccccc1C)c1ccc(N2CCOCC2)cc1 | -40.9%
O=C(Nc1nccs1)c1cc(S(=O)(=O)N2CCOCC2)c(Cl)cc1Cl | 15.1%
O=c1[nH][nH]c(=O)c2cc(N3CCCC3)ccc12 | 2.6%
CC1(C)Cc2cccc(OCC(N)=O)c2O1 | -6.4%
COc1ccc(CNC(=O)CCn2cccc2)cc1 | 20.4%
N#Cc1nc(COc2ccc(-c3ccccc3)cc2)oc1NCc1cccnc1 | 70.7% (active)
COc1ccc2nc(N3CCCC(O)C3)c(C#N)cc2c1 (stereo not given) | 63.9% (active)
Cn1c(SCc2nc3ccccc3s2)nnc1-c1ccc2c(c1)OCO2 | 8.2%

SMILES | inhibition
CCOC(=O)c1c(N)sc(C(C)=O)c1C | 25.8%
CCCCOC(=O)c1[nH]c(C)c(C(=O)OC)c1C | 61.2% (active)
Cc1nnc(NC(=O)Cn2c(=O)sc3ccccc32)s1 | 67.6% (active)
CCc1c(C)n([O-])c2c([n+]1=O)CCCCC2 | -11.5%
CN(C(=O)CSc1nnc(N)s1)c1c(N)n(Cc2ccccc2)c(=O)[nH]c1=O | -12.4%
COc1ccc(C(=O)NC(=O)CSc2nnc(-c3ccco3)n2-c2ccccc2)cc1 | -13.3%
O=C(OCC(=O)N1CCCC1)c1ccco1 | 5.6%
CCCCc1nnc(NC(=O)CS(=O)(=O)Cc2ccccc2)s1 | 44.7%
CC(=O)Nc1ccc(S(=O)(=O)N2CCSCC2)cc1 | 14%
CCc1ccc(N(CC)c2ncnc3nc[nH]c23)cc1 | 3.4%
Clc1cccc(-c2nc3nc4ccccc4nc3n2Cc2ccco2)c1 | 52.8% (active)
Cc1ccc(S(=O)(=O)N2CCCC2C(=O)NCc2ccco2)cc1 (stereo not given) | -48.4%
CCC(=O)OCc1c(C(F)(F)F)nn(C)c1Oc1cccc(C(F)(F)F)c1 | 34%
Cc1ccc(S(=O)(=O)NC(C)C(=O)Nc2ccccc2C(=O)N2CCCC2)cc1 (stereo not given) | 44.1%
NC(=O)CSc1oc(-c2cccs2)nc1S(=O)(=O)c1ccccc1 | 30.5%
CCc1nnc(NC(=O)c2ccc(S(=O)(=O)NC3CCCCC3)cc2)s1 | 20.2%
Cc1cc(=O)[nH]c(SCC(=O)N2c3ccccc3CC2C)n1 (stereo not given) | 8%
COc1ccc(S(=O)(=O)Nc2ccc3c(c2)OCO3)cc1Cl | 75.9% (active)
CC(=O)Nn1cc2c(=O)n(C)c(=O)n(C)c2c1 | -1.4%
CCCn1c(=O)c2ccccc2n2c(SCC(=O)/C(C#N)=C(\C)N)nnc12 | 14.3%
Cn1c(=O)[nH]c(=O)c2c1nc(N(CCO)Cc1ccccc1)n2Cc1ccccc1Cl | 25.8%
Cc1cc2c(cc1C)N(C(=O)CN1C(=O)c3ccccc3C1=O)C(C)(C)c1ssc(=S)c1-2 | 78.2% (active)
Cc1ccnc(NC(=O)c2ccc(NC(=O)c3ccco3)cc2)c1 | -0.6%
CCCCSc1nnc(-c2ccc(NC(=O)CC)cc2)n1C | -15.8%
CC(=O)NNc1cc(=O)c2c(=O)n(C)c(=O)n(C)c2[nH]1 | 6.5%
